Data taken from PubChem BioAssay AID651673 (Broad Institute, 2012).
The other results are listed elsewhere or left out. The source made the active and inactive calls.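 The calls were made as follows: active = signal drop giving an AC50 within twice the top valid tested concentration of each sample (actives reach about 35 µM in these data); inactive = activity opposite to expected, plus the rest.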

assay: DNA binding of candidate compounds, dose response, artefact control for RAD54 inhibitor project, biochemical, fluorescence polarization, cherry-pick (AID 651673); settings: Acridine orange-DNA displacement, 20 min; series mostly up to 35 µM; activity change, negative = DNA binding: at the top concentration;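 also: polarization loss reports compound binding to salmon sperm DNA; 0% = neutral control median and -100% = 10 µM mitoxantrone control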

Row | Compound | activity change, negative = DNA binding
1 | COc1ccccc1C(=O)C(O)c1ccccc1OC (stereo not drawn) | -5.88% (inactive)
2 | CC1CCc2sc3nc(N4CCN(CCO)CC4)n4ncnc4c3c2C1 (stereo not drawn) | 9.08% (inactive)
3 | CCN(CC)CCCNC(=O)c1cc2c(=O)[nH]c3ccc(C)cc3c2s1 | -18.1% (inactive)
4 | Cc1cc2oc3ccc(NCCC4CCCN4C)cc3c(=O)c2cc1C (stereo not drawn) | -3.62% (inactive)
5 | COC(=O)c1c(NC(=O)c2ccc(S(=O)(=O)N3CCOCC3)cc2)sc2c1CCN(C(C)C)C2 | 14.2% (inactive)
6 | Cc1nc2ccccc2c2oc(C(=O)NCCCN3CCC(C)CC3)cc12 | -13.5% (inactive)
7 | Cc1cccn2c(=O)c3cc(C#N)c(=O)n(CCCN4CCOCC4)c3nc12 | -9.39% (inactive)
8 | CCN(CC)CCn1c2ccc(Cl)cc2c2nc(C)sc21 | -1.63% (inactive)
9 | CCOC(=O)C1C(=O)NC(N2CCN(c3ccccc3)CC2)=NC1c1ccco1 (stereo not drawn) | 3.21% (inactive)
10 | COc1cccc2sc3cc(NCC[C@@H]4CCCN4C)ccc3c(=O)c12 | -7.26% (inactive)
11 | COc1ccc(CCn2c(=N)c(C(=O)NCC3CCCO3)cc3c(=O)n4cccc(C)c4nc32)cc1OC (stereo not drawn) | -13% (inactive)
12 | O=C(NCCCN1CCOCC1)c1cnn2c(-c3ccccc3)cc(-c3ccccc3)nc12 | -0.136% (inactive)
13 | CCn1c(=N)c(C(=O)NCCCOC)cc2c(=O)n3cccc(C)c3nc21 | -6.19% (inactive)
14 | CCOCCCNC(=S)Nc1ccc2nc(N3CCN(CC)CC3)cc(C)c2c1 | -9.47% (inactive)
15 | COc1ccc(C(=O)Nc2cc(C)c(NC(=O)c3ccccc3OC)cn2)cc1 | -5.9% (inactive)
16 | CN1CCN(CCCNC(=O)c2cc3c(=O)oc4ccccc4c3s2)CC1 | -21% (inactive)
17 | c1ccc(-c2nnc(SCc3nc4ccccc4[nH]3)o2)cc1 | 0.107% (inactive)
18 | CN(C)CCN(C(=O)CN1C(=O)c2ccccc2C1=O)c1nc2cc3c(cc2s1)OCCO3 | 1.9% (inactive)
